Reference: PubChem BioAssay (Tox21)
Records with an inconclusive call do not appear. Active and inactive are the calls of the source. Unless noted, calls come from the whole dose curve; as a rule, active = well fitted curve in the direction sought with a large enough effect in the repeat runs; inconclusive = weak or mixed curves; inactive = no such curve, though single readings can be large; an effect the other way counts as inactive or inconclusive.

What was measured:
[1] = qHTS assay for small molecule agonists of the p53 signaling pathway (AID 651631; calls by dose curve; note: nearly all actives have a fitted effect of over 15% in size)
In short: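 HCT-116 p53RE-bla reporter line, 16 h compound treatment at 37 °C, then fluorescence after 2 h with B/G FRET substrate.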

[2] = qHTS assay for small molecules that induce genotoxicity in human embryonic kidney cells expressing luciferase-tagged ATAD5 (AID 651632); note: nearly all actives have a fitted effect of over 15% in size
In short: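 ATAD5-luc HEK293T, 2,000 cells/well; cpd or DMSO pin-transferred; 16 hr, 37C/5% CO2; Amplite 30 min RT; luminescence.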

[3] = qHTS assay for small molecule agonists of the p53 signaling pathway - cell viability (AID 651633; calls by dose curve;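 note: p53RE-bla HCT reporter cells with a stable beta-lactamase p53 reporter; series mostly up to about 83 µM; nearly all actives have a fitted effect of over 30% in size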)
In short: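 p53RE-bla cells, seeded at 4,000 per well and rested 5 h at 37 C/5% CO2, received compounds in DMSO for 16 h at 37 C. CellTiter-Glo was then added, and luminescence was read after 30 min at room temperature to gauge cytotoxicity.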

[4] = qHTS assay for small molecules that induce genotoxicity in human embryonic kidney cells expressing luciferase-tagged ATAD5 - cell viability (AID 651634; calls by dose curve; note: nearly all actives have a fitted effect of over 25% in size)
In short: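 Fluorescence from CellTiter-Fluor, reporting protease activity within live cells, served as the viability read-out. HEK293T cells carrying luciferase-tagged ATAD5 had been treated with compound for 15.5 hr at 37C.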

[5] = qHTS assay for small molecule disruptors of the mitochondrial membrane potential - cell viability (AID 720634; calls by dose curve;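 note: human HepG2 liver cancer cells; series mostly up to about 83 µM; nearly all actives have a fitted effect of over 20% in size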)
In short: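 Cells: HepG2, 2,000/well, attached overnight. Compound 1 hr, 37 C/5% CO2. +m-MPI dye, +CellTiter-Glo 30 min RT. Readout: luminescence (ATP).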

[6] = qHTS assay to test for compound auto fluorescence at 590 nm (red) in HepG2 cells (AID 720674)
In short: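 Intrinsic compound fluorescence in the red window (Ex/Em 540/590 nm) is measured in attached HepG2 cells exposed for 1 hr, DMSO vehicle as baseline, benchmarked to Rose Bengal sodium.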

[7] = qHTS assay to test for compound auto fluorescence at 535 nm (green) in HepG2 cells (AID 720675)
[8] = qHTS assay to test for compound auto fluorescence at 460 nm (blue) in HEK293 cells (AID 720678)
In short: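 After cell attachment (4-5 hr, 37C), compounds were pinned onto HEK293 monolayers in 10% dialyzed FBS medium. The blue channel (405/460 nm) was read following overnight culture. Equivalency was calculated against triamterene.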

[9] = qHTS assay to test for compound auto fluorescence at 590 nm (red) in HEK293 cells (AID 720679)
In short: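 Plates of HEK293 cells (10% dialyzed FBS) are treated with 23 nL compound or DMSO vehicle after a 4-5 hr attachment period, incubated overnight at 37C, and read for red fluorescence at 540/590nm.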

[10] = qHTS assay for small molecule disruptors of the mitochondrial membrane potential (AID 720635)
In short: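 HepG2 cells (2,000/well) attached overnight at 37C, then took compound for 1 hr at 37C, 5% CO2. Mito-MPS dye was added for 30 min; fluorescence was read at 490/535 nm (monomers) and 540/590 nm (aggregates).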
% is set by controls: 0 for no effect and ±100 for the full control effect.

CCCCCCCCCCCCCCC(=O)NC(CO)CCCCCCCCCCCCCC (stereo not drawn)
inactive: outcome [1] | outcome [2] | outcome [3] | Potency [4] | outcome [5] | outcome [6] | outcome [7] | outcome [8] | outcome [9]

c1ccc2c(CC3=NCCN3)cccc2c1
inactive: outcome [1] | outcome [2] | outcome [3] | Potency [4] | outcome [5] | Potency [10] | outcome [7] | outcome [8] | outcome [9]

Cc1ncc([N+](=O)[O-])n1CC(C)O (stereo not drawn)
inactive: outcome [1] | outcome [2] | outcome [3] | Potency [4] | outcome [5] | Potency [10] | outcome [7] | outcome [8] | outcome [9]

OCC1(CO)COCOC1
inactive: outcome [1] | outcome [2] | outcome [3] | Potency [4] | outcome [5] | outcome [6] | outcome [7] | outcome [8]

CCc1occc(=O)c1O
inactive: outcome [1] | outcome [2] | outcome [3] | Potency [4] | outcome [5] | outcome [6] | outcome [7] | outcome [8] | outcome [9]

CC/C=C\CCOC(=O)c1ccccc1O
inactive: outcome [1] | outcome [2] | outcome [3] | Potency [4] | outcome [5] | outcome [6] | outcome [7] | outcome [8] | outcome [9]

O=C(O)CONC(=O)c1ccccc1
inactive: outcome [1] | outcome [2] | outcome [3] | Potency [4] | outcome [5] | outcome [6] | outcome [7] | outcome [8] | outcome [9]

CC(=O)CC(=O)Nc1ccc(C)cc1C
inactive: outcome [1] | outcome [2] | outcome [3] | Potency [4] | outcome [5] | outcome [6] | outcome [7] | outcome [8] | outcome [9]

CCCC(CC)c1ccccc1 (stereo not drawn)
inactive: outcome [1] | outcome [2] | outcome [3] | Potency [4] | outcome [5] | outcome [6] | outcome [7] | outcome [8] | outcome [9]

CC(=O)c1cc(C)oc1C
inactive: outcome [1] | outcome [2] | outcome [3] | Potency [4] | outcome [5] | outcome [6] | outcome [7] | outcome [8] | outcome [9]

C[C@@H](O)C(=O)O
inactive: outcome [1] | outcome [2] | outcome [3] | Potency [4] | outcome [5] | outcome [6] | outcome [7] | outcome [8] | outcome [9]

Cc1c(N)cccc1Cl
inactive: outcome [1] | outcome [2] | outcome [3] | Potency [4] | outcome [5] | Potency [10] | outcome [6] | outcome [8] | outcome [9]

CC(=O)OC1CCCCC1C(C)(C)C (stereo not drawn)
inactive: outcome [1] | outcome [2] | outcome [3] | Potency [4] | outcome [5] | Potency [10] | outcome [7] | outcome [8]

CC(CO)(CO)CO
inactive: outcome [1] | outcome [2] | outcome [3] | Potency [4] | outcome [5] | Potency [10] | outcome [6] | outcome [8] | outcome [9]

N[C@@H](CSCCCO)C(=O)O
inactive: outcome [1] | outcome [2] | outcome [3] | Potency [4] | outcome [5] | Potency [10] | outcome [6] | outcome [8] | outcome [9]

NCc1ccc(S(N)(=O)=O)cc1
inactive: outcome [1] | outcome [2] | outcome [3] | Potency [4] | outcome [5] | Potency [10] | fluorescence, % of triamterene [8] 0.204% [at 18.6 µM] | fluorescence, % of fluorescent control [9] -0.0605% [at 18.6 µM]

C=CCCCCCCCC
inactive: outcome [1] | outcome [2] | outcome [3] | Potency [4] | outcome [5] | outcome [6] | outcome [7] | outcome [8] | outcome [9]

CC(=O)CC(=O)OC(C)(C)C
inactive: outcome [1] | outcome [2] | Potency [4] | outcome [5] | Potency [10] | outcome [7] | outcome [8]

Cn1c(=O)c2[nH]c(Br)nc2n(C)c1=O
inactive: outcome [1] | outcome [2] | outcome [3] | outcome [5] | outcome [6] | outcome [7] | outcome [8] | outcome [9]

CC1(C)[C@H]2CC[C@](C)(C2)[C@H]1O
inactive: outcome [1] | outcome [2] | outcome [3] | Potency [4] | outcome [5] | outcome [7] | outcome [8] | outcome [9]

Nc1nnnn1-c1ccccc1
inactive: outcome [1] | outcome [2] | Potency [4] | outcome [5] | Potency [10] | outcome [6] | outcome [7] | outcome [8] | outcome [9]

CC(=O)C1C(=O)C=C(C)OC1=O (stereo not drawn)
inactive: outcome [1] | outcome [2] | outcome [3] | Potency [4] | outcome [5] | outcome [7] | outcome [8] | outcome [9]

COC(=O)/C=C\C(=O)O
inactive: outcome [1] | outcome [2] | Potency [4] | outcome [5] | Potency [10] | outcome [6] | outcome [7] | outcome [8] | outcome [9]

CCCCOCC(C)O (stereo not drawn)
inactive: outcome [1] | outcome [2] | Potency [4] | outcome [5] | outcome [6] | outcome [8]

C=C(C)[C@@H]1CC=C(C)CC1
inactive: outcome [1] | outcome [2] | outcome [3] | Potency [4] | outcome [6] | outcome [7] | outcome [8] | outcome [9]

CC1OCCC1=O (stereo not drawn)
inactive: outcome [1] | outcome [2] | Potency [4] | outcome [5] | Potency [10] | outcome [7] | outcome [8] | outcome [9]

OC[C@@H](O)C(O)[C@@H](O)CO (stereo partly drawn)
inactive: outcome [1] | outcome [2] | outcome [3] | Potency [4] | outcome [5] | outcome [7] | outcome [8] | outcome [9]

CN(C)CC/C=C1/c2ccccc2COc2ccc(CC(=O)O)cc21
inactive: outcome [1] | outcome [2] | outcome [3] | Potency [4] | outcome [6] | outcome [7] | outcome [8]

C=CCCCC
inactive: outcome [1] | outcome [2] | outcome [3] | Potency [4] | outcome [6] | outcome [8] | outcome [9]
